From the OligoGym collection
Note: reference of the scale not given here.

Each sequence was assayed against GRIA1 (assay: pooled miR-30 sensor sort-seq; sequence = guide strand). Settings: shRNA.
TTATCGTACCACCATTTGCTTT was tested, and the sensor-assay potency score (higher = more potent) was -1.73.
With TTGACTGCTGTCACCTGCCAGT the sensor-assay potency score (higher = more potent) was -0.603.
TATAACTTCTTCCCGGACCAAA showed a sensor-assay potency score (higher = more potent) of -1.38.
TATCGTACCACCATTTGCTTTT showed a sensor-assay potency score (higher = more potent) of -0.245.
TTTCTCATTAAACTGCACGTTT gave a sensor-assay potency score (higher = more potent) of -0.314.
TTGTCTTGTCCTTACTTCCGGA gave a sensor-assay potency score (higher = more potent) of -0.41.
In the case of TTTGTTTAAGTCAATGTCCATG, the sensor-assay potency score (higher = more potent) is reported as -1.06.
With TTTCTGTCTGCTTCGCTAGGTC the sensor-assay potency score (higher = more potent) was -0.0532.
TTCTCTAGCTTTATAATCTGGC showed a sensor-assay potency score (higher = more potent) of -0.406.
With TAAACCTTCAAATCGCACCTGC the sensor-assay potency score (higher = more potent) was 0.232.
Sequence AAATCTATAACTTCTTCCCGGA has a sensor-assay potency score (higher = more potent) of 0.0312.
Work on TCCATCACTGACAATCTCCAGA yielded a sensor-assay potency score (higher = more potent) of -1.21.

Each sequence was assayed against GRIK2 in the same assay as above. Settings: shRNA.
Work on TTGTCCATTGGCATCATCCTGG yielded a sensor-assay potency score (higher = more potent) of -0.234.
Sequence TTGACCAGCACTGACTGCCTTC has a sensor-assay potency score (higher = more potent) of -0.29.
TTTGTTTAGCTAAATCATCAGC was tested, and the sensor-assay potency score (higher = more potent) was -0.527.
Sequence TTCTTCATTACTTTTGACCAGC has a sensor-assay potency score (higher = more potent) of -0.437.
In the case of TTAATTAGACTCATAAAGCGGG, the sensor-assay potency score (higher = more potent) is reported as 0.186.
Sequence TACACTGCAAGGAACTGACTGT has a sensor-assay potency score (higher = more potent) of 0.034.
In the case of TTTGTTGTCTGACACCTGGTGC, the sensor-assay potency score (higher = more potent) is reported as 0.0104.
With TTTATGTCGATTACACTGCAAG the sensor-assay potency score (higher = more potent) was -0.937.
TCGAACATAGGTAATAGCCAGT gave a sensor-assay potency score (higher = more potent) of -0.567.
In the case of TTGAGTCGAAGATTATACCTTG, the sensor-assay potency score (higher = more potent) is reported as 0.358.
In the case of TAGAGCAGCATCAGTCGTCATA, the sensor-assay potency score (higher = more potent) is reported as -0.889.
TACTGCTCCATATTCTATCTTG showed a sensor-assay potency score (higher = more potent) of -0.199.
